Results taken from the supplement of paper PMC8728848.
The sample as a whole holds a higher share of the strongest signals than the screen did.

Experiments:
Assay in all cases: glycan array binding signal (z-score within array); higher = stronger binding
Settings in all cases: glycan notation: IUPAC condensed, linker removed
[1] = biological target: Fuc(a1-2)Gal(b1-3)[Fuc(a1-4)]GlcNAc
Procedure, shortened: (§1)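 The binding signal is a Z-score computed within each array and averaged over linkers. Arrays of the same protein sequence at different concentrations or buffers were also averaged together. Data originate from 3228 arrays in the Consortium for Functional Glycomics database, kept only where the protein sequence was available.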

Fuc(a1-2)GlcNAc = biological target: Fuc(a1-2)GlcNAc
Procedure, shortened: as §1

[2] = biological target: Fuc(a1-2)[GalNAc(a1-3)]Gal(b1-3)GlcNAc
Procedure, shortened: as §1

[3] = biological target: Gal(b1-3)GalNAc(b1-4)Gal(b1-4)Glc
Procedure, shortened: as §1

[4] = biological target: Gal(b1-3)GlcNAc(b1-3)Gal(b1-4)Glc
Procedure, shortened: as §1

[5] = biological target: Gal(b1-3)[Fuc(a1-4)]GlcNAc(b1-3)Gal(b1-4)[Fuc(a1-3)]GlcNAc
Procedure, shortened: as §1

[6] = biological target: Gal(b1-4)GlcNAc(b1-3)Gal(b1-4)GlcNAc(b1-3)Gal(b1-4)GlcNAc
Procedure, shortened: as §1

Gal3S6S(b1-4)GlcNAc6S = biological target: Gal3S6S(b1-4)GlcNAc6S
Procedure, shortened: as §1

GalNAc(a1-3)GalNAc = biological target: GalNAc(a1-3)GalNAc
Procedure, shortened: as §1

[7] = biological target: GlcNAc(b1-3)Gal(b1-4)GlcNAc
Procedure, shortened: as §1

GlcNAc(b1-3)Man = biological target: GlcNAc(b1-3)Man
Procedure, shortened: as §1

[8] = biological target: GlcNAc(b1-3)[GlcNAc(b1-6)]GalNAc
Procedure, shortened: as §1

[9] = biological target: Man(a1-2)Man(a1-3)[Man(a1-2)Man(a1-6)]Man(a1-6)[Man(a1-2)Man(a1-2)Man(a1-3)]Man(b1-4)GlcNAc(b1-4)GlcNAc
Procedure, shortened: as §1

[10] = biological target: Man(a1-2)Man(a1-6)[Man(a1-3)]Man(a1-6)[Man(a1-2)Man(a1-2)Man(a1-3)]Man
Procedure, shortened: as §1

[11] = biological target: Man(a1-3)[Man(a1-6)]Man(a1-6)[Man(a1-2)Man(a1-3)]Man(b1-4)GlcNAc(b1-4)GlcNAc
Procedure, shortened: as §1

[12] = biological target: Man(a1-3)[Man(a1-6)]Man(a1-6)[Man(a1-3)]Man(b1-4)GlcNAc(b1-4)GlcNAc
Procedure, shortened: as §1

[13] = biological target: Neu5Ac(a2-3)Gal(b1-3)GalNAc(b1-3)Gal(a1-4)Gal(b1-4)Glc
Procedure, shortened: as §1

[14] = biological target: Neu5Ac(a2-3)Gal(b1-3)GlcNAc6S
Procedure, shortened: as §1

[15] = biological target: Neu5Ac(a2-3)Gal(b1-3)[Neu5Ac(a2-3)Gal(b1-4)]GlcNAc
Procedure, shortened: as §1

[16] = biological target: Neu5Ac(a2-3)Gal(b1-4)[Fuc(a1-3)]GlcNAc(b1-3)Gal(b1-4)GlcNAc
Procedure, shortened: as §1

[17] = biological target: Neu5Ac(a2-3)Gal(b1-4)[Fuc(a1-3)]GlcNAc(b1-3)Gal(b1-4)[Fuc(a1-3)]GlcNAc(b1-3)Gal(b1-4)[Fuc(a1-3)]GlcNAc
Procedure, shortened: as §1

[18] = biological target: Neu5Ac(a2-3)Gal(b1-4)[Fuc(a1-3)]GlcNAc(b1-6)[Gal(b1-3)]GalNAc
Procedure, shortened: as §1

[19] = biological target: Neu5Ac(a2-3)Gal6S(b1-4)[Fuc(a1-3)]GlcNAc
Procedure, shortened: as §1

[20] = biological target: Neu5Ac(a2-3)GalNAc(b1-4)GlcNAc
Procedure, shortened: as §1

[21] = biological target: Neu5Ac(a2-6)Gal(b1-4)GlcNAc(b1-3)Gal(b1-4)[Fuc(a1-3)]GlcNAc(b1-3)Gal(b1-4)[Fuc(a1-3)]GlcNAc
Procedure, shortened: as §1

[22] = biological target: Neu5Ac(a2-8)Neu5Ac(a2-8)Neu5Ac(a2-3)Gal(b1-4)Glc
Procedure, shortened: as §1

[23] = biological target: Neu5Ac(a2-8)Neu5Ac(a2-8)Neu5Ac(a2-3)[GalNAc(b1-4)]Gal(b1-4)Glc
Procedure, shortened: as §1

[24] = biological target: Man(a1-3)[Man(a1-6)]Man(a1-6)[Man(a1-3)]Man
Procedure, shortened: as §1

Man(a1-6)Man = biological target: Man(a1-6)Man
Procedure, shortened: as §1

[25] = biological target: Neu5Ac(a2-3)Gal(b1-3)GlcNAc(b1-2)Man(a1-3)[GlcNAc(b1-4)][Neu5Ac(a2-3)Gal(b1-3)GlcNAc(b1-2)Man(a1-6)]Man(b1-4)GlcNAc(b1-4)GlcNAc
Procedure, shortened: as §1

[26] = biological target: Neu5Ac(a2-3)Gal(b1-3)GlcNAc(b1-4)Gal(b1-4)Glc
Procedure, shortened: as §1

Neu5Ac(a2-3)Gal(b1-4)Glc = biological target: Neu5Ac(a2-3)Gal(b1-4)Glc
Procedure, shortened: as §1

[27] = biological target: Neu5Ac(a2-3)Gal(b1-4)GlcNAc(b1-2)Man
Procedure, shortened: as §1

[28] = biological target: Neu5Ac(a2-3)Gal(b1-4)GlcNAc(b1-2)[Neu5Ac(a2-3)Gal(b1-4)GlcNAc(b1-4)]Man(a1-3)[GlcNAc(b1-4)][Neu5Ac(a2-3)Gal(b1-4)GlcNAc(b1-4)Man(a1-6)]Man(b1-4)GlcNAc(b1-4)GlcNAc
Procedure, shortened: as §1

[29] = biological target: Neu5Ac(a2-3)Gal(b1-4)GlcNAc(b1-3)Gal(b1-4)GlcNAc(b1-2)Man(a1-3)[Neu5Ac(a2-3)Gal(b1-4)GlcNAc(b1-3)Gal(b1-4)GlcNAc(b1-2)Man(a1-6)]Man(b1-4)GlcNAc(b1-4)GlcNAc
Procedure, shortened: as §1

[30] = biological target: Neu5Ac(a2-3)[GalNAc(b1-4)]Gal(b1-4)GlcNAc
Procedure, shortened: as §1

[31] = biological target: Neu5Ac(a2-6)Gal(b1-4)GlcNAc(b1-2)Man(a1-3)[Gal(b1-4)GlcNAc(b1-2)Man(a1-6)]Man(b1-4)GlcNAc(b1-4)GlcNAc
Procedure, shortened: as §1

[32] = biological target: Neu5Ac(a2-6)Gal(b1-4)GlcNAc(b1-2)Man(a1-6)[Man(a1-3)]Man(b1-4)GlcNAc(b1-4)GlcNAc
Procedure, shortened: as §1

[33] = biological target: Neu5Ac(a2-6)Gal(b1-4)GlcNAc(b1-2)[Neu5Ac(a2-6)Gal(b1-4)GlcNAc(b1-4)]Man(a1-3)[GlcNAc(b1-4)][Neu5Ac(a2-6)Gal(b1-4)GlcNAc(b1-4)Man(a1-6)]Man(b1-4)GlcNAc(b1-4)GlcNAc
Procedure, shortened: as §1

[34] = biological target: Neu5Ac(a2-6)Gal(b1-4)GlcNAc(b1-3)Gal(b1-4)GlcNAc
Procedure, shortened: as §1

[35] = biological target: Neu5Ac(a2-6)Gal(b1-4)GlcNAc(b1-3)Gal(b1-4)GlcNAc(b1-3)Gal(b1-4)GlcNAc(b1-2)Man(a1-3)[Neu5Ac(a2-6)Gal(b1-4)GlcNAc(b1-3)Gal(b1-4)GlcNAc(b1-3)Gal(b1-4)GlcNAc(b1-2)Man(a1-6)]GalNAc
Procedure, shortened: as §1

[36] = biological target: Neu5Ac(a2-8)Neu5Ac(a2-3)[GalNAc(b1-4)]Gal(b1-4)Glc
Procedure, shortened: as §1

[37] = biological target: Neu5Ac(a2-8)Neu5Ac(a2-8)Neu5Ac(a2-8)Neu5Ac(a2-3)[GalNAc(b1-4)]Gal(b1-4)Glc
Procedure, shortened: as §1

[38] = biological target: Neu5Gc(a2-3)Gal(b1-3)[Fuc(a1-4)]GlcNAc
Procedure, shortened: as §1

Neu5Gc(a2-3)Gal(b1-4)Glc = biological target: Neu5Gc(a2-3)Gal(b1-4)Glc
Procedure, shortened: as §1

[39] = biological target: Neu5Gc(a2-3)Gal(b1-4)GlcNAc
Procedure, shortened: as §1

B1: CD83 (Homo sapiens) (protein)
chain: MSRGLQLLLLSCAYSLAPATPEVKVACSEDVDLPCTAPWDPQVPYTVSWVKLLEGGEERMETPQEDHLRGQHYHQKGQNGSFDAPNERPYSLKIRNTTSCNSGTYRCTLQDPDGQRNLSGKVILRVTGCPAQRKEETFKKYRAETSEQKLISEEDLSRGSDDDDKAEPRGP
glycan array binding signal (z-score) [1]: -0.388 | glycan array binding signal (z-score) (Fuc(a1-2)GlcNAc): -0.045 | glycan array binding signal (z-score) [2]: -0.222 | glycan array binding signal (z-score) [3]: -0.09 | glycan array binding signal (z-score) [4]: -0.32 | glycan array binding signal (z-score) [5]: -0.243 | glycan array binding signal (z-score) [6]: -0.142 | glycan array binding signal (z-score) (Gal3S6S(b1-4)GlcNAc6S): -0.129 | glycan array binding signal (z-score) (GalNAc(a1-3)GalNAc): -0.329 | glycan array binding signal (z-score) [7]: -0.162 | glycan array binding signal (z-score) (GlcNAc(b1-3)Man): -0.188 | glycan array binding signal (z-score) [8]: -0.453 | glycan array binding signal (z-score) [9]: 2.96 | glycan array binding signal (z-score) [10]: -0.272 | glycan array binding signal (z-score) [11]: 11.7 | glycan array binding signal (z-score) [12]: 0.723 | glycan array binding signal (z-score) [13]: 0.647 | glycan array binding signal (z-score) [14]: 8.93 | glycan array binding signal (z-score) [15]: -0.458 | glycan array binding signal (z-score) [16]: 0.381 | glycan array binding signal (z-score) [17]: -0.243 | glycan array binding signal (z-score) [18]: -0.12 | glycan array binding signal (z-score) [19]: -0.131 | glycan array binding signal (z-score) [20]: -0.291 | glycan array binding signal (z-score) [21]: 0.014 | glycan array binding signal (z-score) [22]: 3.7 | glycan array binding signal (z-score) [23]: 2.88

B2: CaSRK1 (Capsicum annuum) (protein)
chain: MALCKIFPFAFILLSCSCYLISGQRFDYPTANLSTTWINSVSAPHSIDYTDGSRIRAILLRGTFGPRYACGFYCNGNCESYLFAIFIVQTNSASQITSPAIGFPQVVWSANRNNPVKINSTLQLTAEGDLVLRDADGTLAWSTNTAGKSVAGLSLTDEGNLALFDSKNATVWQSFDHPTDALVPGQKLVPGMKLTASVSRTNWTAGGLFALSAIDNGLVAFVESNPPQKYFEASVGGSNTSGGSNYVKYLNGSLTLFTHSADTTELILISITPASSAQYMKLESNGHLKVYEWTSRGWREVDDLLTGFRGECNYPTVCGRYGICTMGQCSCPTSSSSRTYFRPIDVRRPSLGCSEVTKLTCQNTKKHSPLEVEDVDYFAFKAGISDTDLNTCKRACLEKCSCKAAFFRSGLNSSRTRGDCYLPTEIFSIMNNEKDRTRYDSVAFIKVQV
glycan array binding signal (z-score) [11]: -0.258 | glycan array binding signal (z-score) [24]: -0.303 | glycan array binding signal (z-score) (Man(a1-6)Man): 1.5 | glycan array binding signal (z-score) [25]: -0.549 | glycan array binding signal (z-score) [26]: 0.467 | glycan array binding signal (z-score) (Neu5Ac(a2-3)Gal(b1-4)Glc): -0.089 | glycan array binding signal (z-score) [27]: 7.73 | glycan array binding signal (z-score) [28]: 0.06 | glycan array binding signal (z-score) [29]: 1.33 | glycan array binding signal (z-score) [30]: -0.414 | glycan array binding signal (z-score) [31]: -0.423 | glycan array binding signal (z-score) [32]: -0.589 | glycan array binding signal (z-score) [33]: -0.513 | glycan array binding signal (z-score) [34]: -0.402 | glycan array binding signal (z-score) [35]: 2.58 | glycan array binding signal (z-score) [36]: -0.56 | glycan array binding signal (z-score) [37]: -0.413 | glycan array binding signal (z-score) [38]: -0.319 | glycan array binding signal (z-score) (Neu5Gc(a2-3)Gal(b1-4)Glc): 3.18 | glycan array binding signal (z-score) [39]: -0.416
